Assay results taken from PubChem BioAssay (EPA / NIEHS).
“And” between values parts separate entries of the source, which are not always exact repeats. Equal values may be shown once. Some structures have more than one record in an assay (separate samples or runs), and their calls can disagree. The source made the active and inactive calls. Rule for the calls: active = hit-call score of the fitted dose curve at least 0.9, where 1 is the maximum; inactive = score below 0.9.

How the values were obtained:
[1] = read-out: Matrix Metallopeptidase 9 (MMP9), MMP9 (gene 4318); assay: BSK_BE3C_MMP9: BioMAP Diversity Plus: BE3C Assay for Matrix Metallopeptidase 9 (MMP9) Biomarker Activity (AID 2284283); settings: primary human bronchial epithelial cells
How it was run: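 MMP9 is measured by ELISA after a 24 h compound exposure of primary human bronchial epithelial cultures. Parallel SRB staining gives overt cytotoxicity. Values fitted in the positive direction against DMSO.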

[2] = read-out: Plasminogen activator inhibitor-1 (PAI1), SERPINE1 (gene 5054); assay: BSK_CASM3C_PAI1: BioMAP Diversity Plus: CASM3C Assay for Plasminogen activator inhibitor-1 (PAI1) Biomarker Activity (AID 2284284); settings: primary human coronary artery smooth muscle cells;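 note: PAI-1 protein level measured by ELISA 24 h after dosing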
[3] = read-out: Monocyte Chemoattractant Protein-1 (MCP1), CCL2 (gene 6347); assay: BSK_hDFCGF_MCP1: BioMAP Diversity Plus: hDFCGF Assay for Monocyte Chemoattractant Protein-1 (MCP1) Biomarker Activity (AID 2284285); settings: primary human foreskin fibroblasts
How it was run: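 MCP-1 ELISA readout was taken 24 hours after dosing primary human dermal fibroblasts in the hDFCGF system, with DMSO as baseline. Parallel sulforhodamine B staining of total protein tracked overt cytotoxicity.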

[4] = read-out: Intercellular Adhesion Molecule 1 (ICAM1), ICAM1 (gene 3383); assay: BSK_hDFCGF_ICAM1: BioMAP Diversity Plus: hDFCGF Assay for Intercellular Adhesion Molecule 1 (ICAM1) Biomarker Activity (AID 2284287); settings: primary human foreskin fibroblasts
How it was run: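 ICAM-1 ELISA readout 24 h after dosing, DMSO as baseline, in human dermal foreskin fibroblast cultures. Cytotoxicity checked in parallel wells by SRB staining (0.1% SRB, 10% TCA fixation, 560 nm).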

[5] = read-out: TIMP metallopeptidase inhibitor 2 (TIMP2), TIMP2 (gene 7077); assay: BSK_hDFCGF_TIMP2: BioMAP Diversity Plus: hDFCGF Assay for TIMP metallopeptidase inhibitor 2 (TIMP2) Biomarker Activity (AID 2284289); settings: primary human foreskin fibroblasts
How it was run: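 Primary human foreskin fibroblasts in the hDFCGF system, dosed for 24 h; TIMP-2 level measured by ELISA, fitted in the positive direction against DMSO; cytotoxicity checked in parallel by sulforhodamine B total protein staining.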

[6] = read-out: Vascular cell adhesion molecule 1 (VCAM1), VCAM1 (gene 7412); assay: BSK_IMphg_VCAM1: BioMAP Diversity Plus: IMphg Assay for Vascular cell adhesion molecule 1 (VCAM1) Biomarker Activity (AID 2284286); settings: primary human endothelial cells with macrophages
How it was run: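 ELISA read-out of VCAM-1 on venular endothelial cell/macrophage co-cultures at 24 h post-treatment, with DMSO as baseline and positive-direction fitting. Parallel sulforhodamine B total-protein staining (560 nm) served as the overt cytotoxicity measure.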

[7] = read-out: Interleukin-1 alpha (IL1a), IL1A (gene 3552); assay: BSK_IMphg_IL1a: BioMAP Diversity Plus: IMphg Assay for Interleukin-1 alpha (IL1a) Biomarker Activity (AID 2284290); settings: primary human endothelial cells with macrophages
How it was run: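 IL-1α is quantified by ELISA at 24 h in the endothelial/macrophage IMphg co-culture, with gain of signal fitted relative to DMSO. Parallel SRB total-protein staining flags overt toxicity.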

[8] = read-out: E-selectin (Homo sapiens) (UniProt P16581); assay: BSK_IMphg_ESelectin: BioMAP Diversity Plus: IMphg Assay for Eselectin Biomarker Activity (AID 2284291); settings: primary human endothelial cells with macrophages
How it was run: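 Analysed against DMSO baseline in the positive fitting direction, this endpoint is an ELISA read of E-selectin. It comes from human venular endothelial cells co-cultured with macrophages, sampled 24 h post-dose.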

[9] = read-out: CD40, CD40 (gene 958); assay: BSK_IMphg_CD40: BioMAP Diversity Plus: IMphg Assay for CD40 Biomarker Activity (AID 2284288); settings: primary human endothelial cells with macrophages
How it was run: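 ELISA read-out of cell-surface CD40 at 24 h in human venular endothelial cell/macrophage co-cultures. Activity fitted in the positive direction against DMSO; parallel SRB staining (560 nm) gauges overt cytotoxicity.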

[10] = BSK_IMphg_SRB: Viability Assessment in the BioMAP Diversity Plus: IMphg Assay (AID 2284292); settings: primary human endothelial cells with macrophages;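 note: measured one day after compound addition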
How it was run: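 SRB viability endpoint: cultures of human endothelial cells plus macrophages fixed with 10% TCA, stained with 0.1% SRB, read at 560 nm 24 h post-dosing. Only gain-of-signal fitted, relative to DMSO.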

Measured: AC50

E-selectin (Homo sapiens), sequence (P16581 whole entry, looked up): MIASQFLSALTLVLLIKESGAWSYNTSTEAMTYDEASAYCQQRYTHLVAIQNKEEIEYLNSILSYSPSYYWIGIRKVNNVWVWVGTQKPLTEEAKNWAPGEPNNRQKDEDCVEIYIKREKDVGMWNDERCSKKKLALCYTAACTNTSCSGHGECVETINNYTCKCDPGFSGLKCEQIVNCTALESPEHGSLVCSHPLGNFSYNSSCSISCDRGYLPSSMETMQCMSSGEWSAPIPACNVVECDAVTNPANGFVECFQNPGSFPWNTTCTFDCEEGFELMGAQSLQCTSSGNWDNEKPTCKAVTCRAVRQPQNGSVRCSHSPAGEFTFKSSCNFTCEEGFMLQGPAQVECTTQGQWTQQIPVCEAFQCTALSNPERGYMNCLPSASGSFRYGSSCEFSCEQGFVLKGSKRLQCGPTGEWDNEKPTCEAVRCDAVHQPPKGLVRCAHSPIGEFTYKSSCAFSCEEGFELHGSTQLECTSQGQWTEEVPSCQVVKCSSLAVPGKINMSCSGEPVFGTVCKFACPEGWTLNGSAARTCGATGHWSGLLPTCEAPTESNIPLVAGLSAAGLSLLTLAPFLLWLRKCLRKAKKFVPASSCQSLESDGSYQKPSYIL

CCCCC(CC)COP(=O)(O)OCC(CC)CCCC (centres undefined)
inactive: [1] | [2] | [4] | [5]
active: [1] 29.6 µM | [3] 32.2 µM

C=C(C)C(=O)OCC(F)(F)C(F)(F)C(F)(F)F
not listed: [9] | [10]
inactive: all other assays above

OCC(F)(F)C(F)(F)C(F)(F)C(F)F
inactive: all assays above

CCO[Si](CCC(F)(F)C(F)(F)C(F)(F)C(F)(F)C(F)(F)C(F)(F)F)(OCC)OCC
not listed: [10]
inactive: all other assays above

C=CC(=O)OCC(F)(F)C(F)(F)C(F)(F)C(F)(F)C(F)(F)C(F)(F)C(F)(F)F
active: [9] 6.54 µM
inactive: [1] | [2] | [3] | [6] | [4] | [9] | [5] | [7] | [8]

O=C(O)C=C(C(F)(F)F)C(F)(F)F
active: [1] 10.8 µM | [3] 2.31 µM | [6] 30 µM | [8] 20.2 µM and 18 µM
inactive: [1] | [2] | [3] | [6] | [4] | [5] | [7]

Cc1ccc(S(=O)(=O)OCC(F)(F)C(F)(F)C(F)(F)C(F)(F)C(F)(F)C(F)F)cc1
active: [3] 6.75 µM and 3.49 µM
inactive: all other assays above

O=C(O)C(F)(OC(F)(F)C(F)(OC(F)(F)C(F)(OC(F)(F)C(F)(F)C(F)(F)F)C(F)(F)F)C(F)(F)F)C(F)(F)F (centres undefined)
not listed: [10]
inactive: all other assays above

C=C(C)C(=O)OCCC(F)(F)C(F)(F)C(F)(F)C(F)(F)C(F)(C(F)(F)F)C(F)(F)F
not listed: [10]
inactive: all other assays above

FC(F)(F)C(F)(F)C(F)(F)N(C(F)(F)C(F)(F)C(F)(F)F)C(F)(F)C(F)(F)C(F)(F)F
inactive: all assays above

O=C(O)C(F)(OC(F)(F)C(F)(OC(F)(F)C(F)(F)C(F)(F)F)C(F)(F)F)C(F)(F)F (centres undefined)
not listed: [10]
inactive: all other assays above

O=C(O)C(F)(F)C(F)(F)C(F)(F)C(F)(F)C(F)(F)C(F)(F)C(F)(F)C(F)(F)C(F)(F)C(F)(F)C(F)(F)C(F)(F)C(F)(F)F
active: [1] 0.675 µM
inactive: [1] | [2] | [3] | [6] | [4] | [5] | [7] | [8]

FC(F)(F)C(F)(F)C(F)(F)CI
not listed: [10]
inactive: all other assays above
